Structures are written as SMILES. Compounds without any hit were thinned out: in the full panel of roughly 83,000, 20% have a hit.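 Testing used 96-well plates and a 48-hour single-concentration exposure. Example: -40 means 40% of the starting cells died.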 Unmarked numbers belong to inactive results. Calls of active or inactive are those of the source. How the source made its calls: active means growth percent below 10; inactive means the rest.

Data on 14 compounds can be found in PubChem BioAssay (NCI).

Common to all, as to test: NCI-60 one-dose screen, 48 h (100 = growth as untreated, 0 = no growth, -100 = all killed)
Holding throughout (settings): 10 µM

The subject of assay [1] is HCT-15 colon.
The test system of assay [2] is HT29 colon.
Assay [3] deals with SNB-75 CNS.
Assay [4] concerns SNB-19 CNS.
Assay [5] has as its system U251 CNS.
The subject of assay [6] is PC-3 prostate.
Assay [7] has as its system SK-MEL-5 melanoma.
In assay [8] the test system is UACC-62 melanoma.
Assay [9] concerns LOX IMVI melanoma.
Assay [10] concerns SK-MEL-28 melanoma.
For assay [11], the system named is SK-MEL-2 melanoma.
The subject of assay [12] is EKVX NSCLC.
Assay [13] deals with SN12C renal.
Assay [14] deals with UO-31 renal.
Assay [15] deals with TK-10 renal.
The test system of assay [16] is ACHN renal.
In assay [17] the test system is A498 renal.
Assay [18] relates to CCRF-CEM leukemia.
Assay [19] relates to MOLT-4 leukemia.
The subject of assay [20] is CAKI-1 renal.

Consider `Cc1ccc2nc(-c3ccc(-c4nnc(SCC(=O)Nc5ccc(Br)cc5)o4)cc3)[nH]c2c1`, for which the growth in [1] is 42%; in assay [2], 77.5%; in assay [3], 83.8%; in assay [4] it was 70.3%; in assay [5], 11.5%; in assay [6], 56.8%. Also, the growth is 85.5% in assay [7]; 57.3% in [8]; -12.7% (active) in assay [9]; 92.4% in assay [10]; 83.8% in assay [11]; 85.1% in [12]. Moreover, the growth in assay [13] is 51%; in [14] it was 51.5%; in [15] it was 74.7%; in [16], 67.8%; in assay [17], 83.4%; in [18] it was 38.2%. Further, the growth in [19] is 15.9%.
With `COc1ccc(-c2ccc(/C=N/NC(=O)c3[nH]c4ccc(Br)cc4c3-c3ccccc3)o2)cc1`, the growth was 26.4% in [1]; 55.1% in [2]; 33% in assay [3]; 57.6% in assay [4]; 26.2% in [5]; 55.1% in assay [6]. Also, the growth in [7] is 30.3%; in [8], 30.4%; in assay [9], 26.7%; in assay [10], 46.9%; in [11], 34.3%; in [12], 60.1%. Also, the growth in assay [13] was 35%; in assay [14], 43.9%; in assay [15], 88.4%; in assay [16], 30.9%; in assay [20], 28.4%; in assay [17], 73.9%. Moreover, the growth in [18] is 10.5%; in [19] it was 20.9%.
With `CCCCCCCCCCCCCCCCCCCC(=O)NCCc1c[nH]c2ccc(OC(=O)CCCC(=O)OCCOOCCOOCCOOCCOOCCOOCCOOCCOOCCOOCCOOCCOOCCOOCCOC)cc12`, the growth in [1] was 56%; in [2], 63.4%; in assay [3] it was 110%; in assay [4] it was 69.1%; in assay [5] it was -31.3% (active); in assay [6], 22%. In addition, the growth in assay [7] was 99.6%; in assay [8], 67.1%; in assay [9], 27.2%; in assay [10] it was 88%; in assay [11] it was 78.1%; in assay [12], 83.1%. The growth was 17.4% in assay [13]; 45.4% in assay [14]; 120% in assay [15]; 59.9% in [16]; 73.7% in [20]; 116% in [17]. Also, the growth in assay [19] is -4.66% (active).
Turning to `O=C1Nc2cc(-c3ccc(NC(=O)c4cccc([N+](=O)[O-])c4)cc3)ccc2/C1=C/c1ccc[nH]1`, the growth in assay [1] is 55.3%; in assay [2], 102%; in assay [3], 223%; in [4], 94.5%; in assay [5], 99.3%; in [6] it was 66.2%. Besides, the growth in [7] was 104%; in assay [8] it was 63.7%; in [9], 86.9%; in assay [10], 97.1%; in [11] it was 51.4%; in assay [12] it was 66.5%. Moreover, the growth in assay [13] is 101%; in assay [14], 67.2%; in assay [15], 108%; in assay [16] it was 59.6%; in [17] it was 149%; in assay [18] it was 91.2%. Besides, the growth in assay [19] is 73.8%.
For the compound `O=C(CSc1nnc(-c2c[nH]c3ccccc23)n1-c1ccccc1)Nc1ccc(C(=O)/C=C/c2ccc(Br)cc2)cc1`, the growth in [1] was 68.1%; in assay [2], 86.6%; in assay [3], 86.6%; in assay [4] it was 77%; in [5] it was 81.6%; in assay [6], 66%. The growth in assay [7] was 90.5%; in [8], 66.4%; in [9], 81.6%; in assay [10], 94%; in assay [11], 101%; in assay [12], 67.4%. Further, the growth in [13] was 89.5%; in assay [14], 52.9%; in assay [15], 97.7%; in assay [16], 78%; in assay [20], 76%; in assay [17], 106%. In addition, the growth in [18] is 90.9%; in assay [19], 57.1%.
Regarding `COc1ccc(NC(=O)Cn2c(/C=C/c3ccc(N(C)C)cc3)nc3ccccc3c2=O)cc1`, the growth in [1] is 57%; in [2], 44.7%; in assay [3] it was 84.1%; in assay [4], 70.7%; in assay [5], 23%; in [6] it was 64.5%. Moreover, the growth in assay [7] is 30.7%; in [8], 40.9%; in assay [9], 13.8%; in [10], 45.6%; in assay [11] it was 76.4%; in assay [12], 71.2%. Moreover, the growth in [13] is 24%; in assay [14] it was 2.65% (active); in assay [15], 62.8%; in [16], -2.17% (active); in assay [20], 18.9%; in assay [17] it was 56.5%. The growth in assay [18] is 90.9%; in [19], 85.3%.
As for `Cc1cc(=O)oc2cc(OCCCCOc3ccc(/C=C/C(=O)Nc4ccc(F)c(Cl)c4)cc3)ccc12`, the growth in assay [1] is 97%; in [2], 111%; in [3] it was 116%; in assay [4], 93.4%; in [5], 95.1%; in assay [6], 99.6%. Moreover, the growth is 85.2% in [7]; 92% in [8]; 97.6% in assay [9]; 93% in [10]; 117% in assay [11]; 96.4% in assay [12]. In addition, the growth is 96.4% in assay [13]; 86.1% in assay [14]; 112% in [15]; 107% in [16]; 108% in [17]; 92.7% in assay [18]. Also, the growth in assay [19] was 93.5%.
As to `O=c1oc2ccc(-c3ccc(F)cc3F)cc2c(=O)n1-c1ccc(F)cc1`, the growth was 5.32% (active) in assay [1]; 59.6% in assay [2]; -14% (active) in assay [3]; 13.3% in assay [4]; 18% in assay [5]; 0.638% (active) in assay [6]. Further, the growth in [7] is -77.9% (active); in assay [8], -50.2% (active); in assay [9] it was 1.46% (active); in assay [10] it was -0.667% (active); in assay [11] it was -61.5% (active); in [12] it was 4.34% (active). Further, the growth in assay [13] is -13.3% (active); in assay [14], -3.9% (active); in assay [15], 20.5%; in assay [16], -12.7% (active); in [20], -24.1% (active); in [17], -17.2% (active). The growth was 1.33% (active) in [18] and -32.1% (active) in assay [19].
With `COc1ccc(-c2ccc(/C=N/NC(=O)c3[nH]c4ccc(Br)cc4c3-c3ccccc3)s2)cc1`, the growth in assay [1] was 68.4%; in assay [2] it was 84.5%; in assay [3] it was 88.1%; in [4], 73.8%; in assay [5], 35.9%; in assay [6], 91.7%. Moreover, the growth in assay [7] is 106%; in [8], 45.9%; in assay [9], 75.5%; in assay [10], 105%; in assay [11], 106%; in assay [12] it was 110%. In addition, the growth in [13] was 74.9%; in assay [14], 86.4%; in assay [15] it was 127%; in assay [16], 106%; in assay [17], 131%; in assay [18], 88%. For the same compound, the growth in [19] was 87.6%.
As for `CCCCCCCCCCCCCCCCCCCC(=O)NCCc1c[nH]c2ccc(O)cc12`, the growth is 96.2% in assay [1]; 121% in [2]; 129% in assay [3]; 104% in assay [4]; 99% in assay [5]; 73.4% in assay [6]. The growth in assay [7] is 110%; in assay [8], 99.7%; in assay [9], 76.7%; in assay [10] it was 106%; in assay [11], 107%; in [12], 101%. The growth in assay [13] was 84.9%; in assay [14] it was 71.9%; in [15] it was 118%; in assay [16] it was 98.8%; in [20], 105%; in assay [17] it was 118%. The growth in assay [19] was 71.2%.
On to `CC(=O)Nc1ccc(-c2cn(-c3cccc(C(=O)Nc4cc(C(F)(F)F)cc(C(F)(F)F)c4)c3)nn2)cn1`, for which the growth in assay [1] is -40.5% (active); in assay [2] it was -37.4% (active); in [3], -6.74% (active); in [4] it was -42.4% (active); in assay [5] it was -66.2% (active); in assay [6], -59.5% (active). For the same compound, the growth in assay [7] was -38.9% (active); in assay [8], -46.2% (active); in assay [9], -100% (active); in assay [10], -46.4% (active); in assay [11], -38.6% (active); in assay [12], -25.7% (active). Also, the growth in [13] is -50.1% (active); in assay [14], 1.1% (active); in assay [15], -10.4% (active); in assay [16] it was -26.2% (active); in assay [17], -30.2% (active); in [18], -25.4% (active). Besides, the growth in [19] is -37.1% (active).
Turning to `Cc1cc2c(c(O)c1Br)-c1ncoc1C(=O)[C@]1(C)CC[C@H](C(C)C)[C@H]21`, the growth in assay [1] was 7.31% (active); in assay [2], 5.42% (active); in [3] it was 59.6%; in assay [4], 45%; in assay [5], 26.7%; in [6], 9.6% (active). Besides, the growth in assay [7] was -29.9% (active); in assay [8] it was 33.1%; in assay [9] it was 35.6%; in assay [10], 46.6%; in [11] it was 4.52% (active); in assay [12] it was 46.7%. For the same compound, the growth in assay [13] was 54.5%; in assay [14], 50.3%; in assay [15], 68.8%; in assay [16], 52.2%; in assay [17], 104%; in [18] it was 14.2%.
For the compound `N#Cc1ccc(-c2nn(-c3ccc(C(=O)O)cc3)cc2CNc2ccc(Oc3ccccc3)cc2)cc1`, the growth in assay [1] was 49.7%; in [2], 34.4%; in assay [3], 101%; in assay [4], 28.6%; in assay [5] it was 33.9%; in assay [6], 29.5%. Further, the growth was 70% in [7]; 21.9% in [8]; 24.1% in assay [9]; 21.3% in [10]; 55.6% in [11]; 75% in [12]. In addition, the growth is 34.1% in [13]; 66.5% in [14]; 77.1% in assay [15]; 47.3% in assay [16]; 73% in [17]; 19.3% in assay [18]. Moreover, in assay [19], the growth was 19.9%.
Consider `CC1CC(c2ccc(N(C)C)cc2)=NN1c1nc(O)c(C2=c3cc(Br)ccc3=NC2=O)s1` (stereo not drawn), for which the growth in assay [1] was 50.5%; in assay [2] it was 83.5%; in [3] it was 89.9%; in [4] it was 94.7%; in assay [5], 69.9%; in [6], 53.2%. Further, the growth was 73.5% in [7]; 98.5% in [8]; -46.1% (active) in [9]; 110% in [10]; 98.9% in assay [11]; 61.9% in [12]. Besides, the growth in assay [13] was 106%; in [14], 78.3%; in assay [15], 94.4%; in assay [16], 92.2%; in assay [17] it was 103%; in assay [18] it was 29.8%.
